PubChem BioAssay AID1159580 (chemical genetic matrix, 2015)
Where “and” joins values, the source holds several entries; their conditions need not be identical. Identical values can stand only once. Hit rate of the full screen: of about 5,500 compounds, about 2,000 (36%) were called active. Inconclusive results (about 18%) are left out. Rule as the data show it: active = normalized growth mostly below about 0.91 (no sharp cut-off); inconclusive = no clear call, values can overlap the other calls; inactive = mostly above about 0.92. This is one part of the list.

Assay: chemical genetic growth profiling, strain panel (AID 1159580);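 also: tested at 20 µM; growth read once vehicle control cultures reached saturation at 30 °C; 1 = growth at the plate median or of vehicle wells; lower values mean less growth of the strain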
Conditions: S. cerevisiae deletion strains, growth OD

Measured: normalized growth

O=C(O)c1ccccc1O
inactive: locus YAL013W, strain DEP1, hits give low values 1.01 | locus YAL021C, strain ccr4, hits give low values 0.985 | locus YAL026C, strain drs2, hits give low values 0.984 | locus YAL030W, strain snc1, hits give low values 0.992 | locus YBL061C, strain skt5, hits give low values 0.979 | locus YBR009C, strain hhf1, hits give low values 0.996 | locus YBR021W, strain FUR4, hits give low values 0.994 | locus YBR023C, strain chs3, hits give low values 0.995 | locus YBR171W, strain sec66, hits give low values 0.996 | locus YBR229C, strain ROT2, hits give low values 1 | locus YBR231C, strain swc5, hits give low values 0.975 | locus YBR279W, strain paf1, hits give low values 0.979 | locus YCL011C, strain gbp2, hits give low values 0.983 | locus YCL016C, strain dcc1, hits give low values 1.01 | locus YCL029C, strain bik1, hits give low values 1.01 | locus YCL069W, strain vba3, hits give low values 0.994 | locus YCR088W, strain abp1, hits give low values 0.981 | locus YDL005C, strain med2, hits give low values 0.973 | locus YDL035C, strain GPR1, hits give low values 1.01 | locus YDL040C, strain nat1, hits give low values 0.969 | locus YDL074C, strain BRE1, hits give low values 1.03 | locus YDL101C, strain DUN1, hits give low values 1.01 | locus YDL134C, strain PPH21, hits give low values 1.01 | locus YDL185W, strain tfp1, hits give low values 0.992 | locus YDL192W, strain arf1, hits give low values 1.01 | locus YDR001C, strain nth1, hits give low values 0.955 | locus YDR069C, strain doa4, hits give low values 0.975 | locus YDR101C, strain arx1, hits give low values 1.01 | locus YDR137W, strain rgp1, hits give low values 0.997 | locus YDR159W, strain sac3, hits give low values 0.976 | locus YDR162C, strain NBP2, hits give low values 1.01 | locus YDR195W, strain ref2 0.904 | locus YDR297W, strain sur2, hits give low values 0.984 | locus YDR318W, strain mcm21, hits give low values 1.03 | locus YDR334W, strain swr1, hits give low values 0.916 | locus YDR335W, strain msn5, hits give low values 0.959 | locus YDR388W, hits give low values 1.01 | locus YDR392W, strain spt3, hits give low values 1.02 | locus YDR502C, strain sam2, hits give low values 1.01 | locus YEL003W, strain gim4, hits give low values 0.973 | locus YEL037C, strain rad23, hits give low values 0.986 | locus YEL061C, strain CIN8 (second series), hits give low values 0.959 | locus YEL061C, strain CIN8, hits give low values 1 | locus YER015W, strain faa2, hits give low values 0.968 | locus YER016W, strain bim1, hits give low values 0.978 | locus YER110C, hits give low values 1.01 | locus YER111C, strain swi4, hits give low values 0.97 | locus YER155C, strain BEM2 (second series), hits give low values 0.967 | locus YER155C, strain BEM2, hits give low values 0.992 | locus YER167W, strain BCK2, hits give low values 1 | locus YFR010W, strain ubp6, hits give low values 0.978 | locus YGL078C, strain dbp3, hits give low values 0.998 | locus YGL086W, strain mad1, hits give low values 1 | locus YGL167C, strain pmr1, hits give low values 0.968 | locus YGL173C, strain kem1, hits give low values 0.995 | locus YGL227W, strain vid30, hits give low values 0.971 | locus YGL240W, strain doc1, hits give low values 0.983 | locus YGL248W, strain PDE1, hits give low values 1 | locus YGL253W, strain hxk2, hits give low values 0.973 | locus YGR078C, strain PAC10, hits give low values 1 | locus YGR135W, strain pre9, hits give low values 1.03 | locus YGR252W, strain gcn5, hits give low values 1.01 | locus YHR013C, strain ard1, hits give low values 1.01 | locus YHR027C, strain rpn1, hits give low values 0.984 | locus YHR030C, strain SLT2, hits give low values 1.01 | locus YHR079C, strain IRE1 (second series), hits give low values 1.02 | locus YHR079C, strain IRE1, hits give low values 1.06 | locus YHR094C, strain hxt1, hits give low values 0.997 | locus YHR129C, strain ARP1, hits give low values 0.998 | locus YHR142W, strain chs7, hits give low values 0.997 | locus YHR200W, strain rpn10, hits give low values 1.01 | locus YIL066C, strain RNR3, hits give low values 1 | locus YIL073C, strain SPO22, hits give low values 1.05 | locus YIL125W, strain kgd1, hits give low values 0.994 | locus YIR030C, strain dcg1, hits give low values 1 | locus YJL092W, strain hpr5, hits give low values 0.996 | locus YJL095W, strain BCK1 (second series), hits give low values 0.978 | locus YJL095W, strain BCK1, hits give low values 1.01 and 0.995 | locus YJL115W, strain asf1, hits give low values 0.951 | locus YJL129C, strain trk1, hits give low values 0.956 | locus YJL134W, strain LCB3, hits give low values 1 | locus YJL154C, strain vps35, hits give low values 0.961 | locus YJL164C, strain tpk1, hits give low values 0.993 | locus YJL166W, strain qcr8, hits give low values 0.994 | locus YJL168C, strain set2, hits give low values 1.01 | locus YJL187C, strain SWE1 (second series), hits give low values 1 | locus YJR043C, strain POL32, hits give low values 0.979
